# Measured values as given in PubChem BioAssay AID1508600 (Functional Genomics Laboratory (NCATS/FGL), 2020).
# Screen size: about 53,000 sequences; about 3,700 (7%) were called active. Many of the other results were omitted from the sample, so actives are more common in it than they were. Values without a mark were called inactive.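 Rule for the calls: active = gene knockdowns whose robust z-score for IL-1 alpha signal is at least 2 or at most -2, so actives lie on both sides; inactive = the rest.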
# Test: Components of the Cytosolic LPS Sensing Pathway: Gene Identification via Genome-wide siRNA Screen
# Details: RAW264.7 macrophages, IL-1a HTRF, actives lie on both sides, screened at 100 nM (by protocol), cells primed 5 h with Pam3CSK4 first
# Description: Non-canonical inflammasome activation by cytosolic LPS is a critical component of the host response to Gram-negative bacterial infection, however we lack a comprehensive understanding of the cellular processes that control this pathway. Here we describe a genome-wide siRNA screen to identify genes regulating the mouse macrophage IL-1 alpha response to cytosolic LPS.
# RAW264.7 cells were maintained in complete DMEM media, comprising DMEM with 4.5 g/L glucose, 10% FBS (Gemini Bio-Products, West Sacramento, CA), 2 mM Glutamine (Lonza) and 20 mM HEPES (Lonza), hereafter complete DMEM.
# The RNAi screen was conducted in 384-well format using the Ambion Silencer Mouse Genome siRNA Library (#4391425), which consists of three unique, nonoverlapping, nonpooled siRNAs for each of 17,000 gene targets. siRNA reagents ([…]) were stamped into 384-well white flat-bottom microplates (Corning, 3570) using a Velocity11 VPrep liquid handling system (Agilent) integrated into a BioCel robotic platform (Agilent) in columns 1-22, leaving columns 23-24 empty for negative (Ambion, Negative control #1) and positive (mouse Casp4) controls, respectively. The median value of each plate's negative control column was used to normalize sample wells, and the positive control was used to assess transfection efficiency and assay performance.
# Lipofectamine RNAiMAX Transfection Reagent ([…]; Invitrogen) was added in […] serum-free, antibiotic-free media to plate wells using a Thermo Scientific Matrix WellMate and Microplate Stacker. Plates were incubated for 45 min at room temperature to allow for the sufficient formation of siRNA-lipid complexes. Cells were seeded at a density of 1x10^4 cells per well in 20 microL media containing 20% (vol/vol) FBS without antibiotics. The final concentration of siRNA in each well was 100 nM. Cells were cultured for 48h at 37 degrees C in 5% CO2 before addition of […] of TLR ligand Pam3CSK4 for 5 hours. The medium was then removed, replaced with […] growth media and cell were transfected with […] of LipidA and TransIT-TKO (Mirus) for 24 hour. At the end of the LipidA treatment, […] of supernatant was transferred to a 384 Greiner Bio-one non-binding low volume plate and […] of IL-1a HTRF reagent (Cisbio, 62MIL1APEH) was added and incubated at room temperature overnight. The plates were read on an EnVision plate reader (PerkinElmer). Cell viability was measured by adding 20ul Cell Titer Glo to the original plate and running a luminescence read on the EnVision. The quantified IL-1a signal for each siRNA gene-targeted well was divided by the median of the negative control wells and multiplied by 100 to achieve a negative control normalized value for each well/siRNA. This normalized value was then used to generate a robust z-score by first taking the log of each value and then by subtracting the median and dividing by the […].
row,Sequence,z-score
1,CCAUCUACAAGUGUCCUUATT against Zfp276,-0.632
2,GGAUGCUAUAAAGAAUGCCTT against Prpf39,-1.19
3,GGAGCUGAAGCCAUUCAACTT against Gpx6,2.08 (active)
4,CGAUAAGAACACCUAUAUUTT against Sf3b1,-3.26 (active)
5,CGAUCCAUGUUGUAAGCGCTT against Adam39,0.347
6,GCUCUAGGCCAGAUGUUACTT against Slc13a3,-0.476
7,GGGAGAGAGUUGGCUCUGATT against Prg3,-0.184
8,CGCAGAGUUAAUUUCUUGUTT against Rchy1,0.995
9,GGCCCUCAAAAAUCACGAGTT against Ehd1,1.11
10,GGGACUUUGGUCAAUAAUGTT against Tcf19,0.247
11,GGUCCUGUUGAGAAUUUAATT against Zdhhc15,0.464
12,GGCACAACUGAUUUUGAAATT against Ifngr2,-0.362
13,GGAGCCUAUACUGAUUUAUTT against Tomm7,2.13 (active)
14,GGAUGACAAGGUUAAGCUATT against Golm2,-0.0855
15,GGACGCGGGAAAAAUGUUCTT against Hnrnpab,1.37
16,GGCUGUCAAAACAGUGCUCTT against Hmgcs2,1.45
17,GCAUGAAGUUGCACAUCCCTT against Cox8b,-0.42
18,CCUAUACACCCAUUUUUAATT against Arl2bp,0.163
19,GGUUCUUUCGAGAAUGGACTT against Nod1,-0.145
20,GGCUAAUGGACAAAAAAUUTT against Pacrgl,0.28
21,GGGUAUGACCGGUAUUACATT against Atp5j2,0.213
22,GGUUCAUGGGUUUUAAGUGTT against Eif1,2.25 (active)

row,Sequence,z-score
1,GCACCGUGUCGUUGACUUGTT against Trim56,0.566
2,GGAUUCAGGCUGGAAAAUATT against Clrn1,-1.04
3,GGAACCUACUGCUACAUCATT against Sftpc,2.24 (active)
4,UUUGCAUGUACAGAAUGCUTT against Olfr312,1.54
5,GGCAUUUACUACUUCAUAGTT against Nfam1,0.738
6,CCACCUGUCGAGAUGUCGUTT against Ppp1r13b,1.1
7,GGAGCUUGCCAUAUUCCUCTT against Leprotl1,0.915
8,CGGUUCCACUUCAAAUGACTT against Hsd17b2,0.72
9,GCCCUAGUGUCUGAAAAAATT against Sfrp5,0.864
10,GUUGGUUUGUUGACCUCUUTT against Arap2,0.1
11,GGGCAACUAUUGAUGAGGUTT against Acap3,-0.138
12,GCUCUAAAUGAACAUCUCATT against Snai3,0.322
13,GCAACCUCAUACCAAAGAGTT against Zfyve26,0.211
14,GCUUUCACUAAUCAGUACATT against Setd5,-0.0813
15,GCAUAUAACCGAGUUGAUUTT against Cdcp1,0.183
16,GGGACUUUGUAAACAGUUUTT against Eci2,1.61
17,GGGCAAAAUACAAAAGGAGTT against Mlph,-0.9
18,GGUCAUCAGAAUGUGAAAATT against Zfp354a,0.232
19,CCUGAGUCUCGGUUCACAATT against Kif12,-2.13 (active)
20,GCUGACCUUUGUAAGUUAUTT against Ttc17,-0.369
21,CGUGUAACACACGAUUAGATT against Myot,0.587
22,CCGAUUUUUACUUUUAGCUTT against Slc16a7,1.86

row,Sequence,z-score
1,GGAUUGGUUCAUGACCUGATT against Trim52,-0.814
2,GGACAAGAAGGCAAAUUAGTT against Arhgap9,0.366
3,GGUGGUCACCAAGAAGUUUTT against Prps2,2.52 (active)
4,CCCACUAAAAUCCUAUCUCTT against Ggta1,-2.57 (active)
5,CGAUGAACACACGUCUUAUTT against Dtl,2.05 (active)
6,GAAGACUUCGUCCUAACAGTT against Ctsg,-0.195
7,CGAGAGUAGCUUGUUGCUGTT against Rhobtb3,0.359
8,GCCUAAGAUCUGGACCUAATT against Timm44,-0.35
9,CGGUCAUUAAAACUUACAGTT against Hells,2.69 (active)
10,GCCACUCACCUGUAGUUCUTT against BC049715,0.0758
11,GGGUCUCCGAAACUACUUATT against Tmem144,0.00626
12,GCAUCUCAGCUCUGAUUUATT against Fgfbp3,0.758
13,GCAAAGGAUCCAAUUUUAGTT against Rnf227,1.28
14,GGACCUAAACAACGUGUUGTT against Klf2,2.74 (active)
15,CCAAGUUUAACAUCCAGGGTT against Pfkm,-0.126
16,GGAAAUGCGCCAUGAGUUGTT against Soga3,-0.124
17,CGAGAUUAUCAGUCAAUUGTT against Tex24,2.02 (active)
18,GCACAGUUAGCAUUGCUCCTT against Hoxc10,-1.48
19,GGCUCAUUCCUCUUCUUCCTT against Serhl,-3.08 (active)
20,GUGGCAGCUGACAUGAAUGTT against Plac8,-0.138
21,GCUACUCAGUCAUUGAGCCTT against Tatdn2,-1.85
22,GGAACUAGUUUUUAUACUCTT against Igfbp1,2.23 (active)

row,Sequence,z-score
1,GGCAGAAAGCAAAAUGUUUTT against Gata3,-4.28 (active)
2,CCUCUGGAUCUACGAGCUGTT against Odf4,-0.00669
3,GGCCUUGAAAGCCAUUGGUTT against Kmo,-0.728
4,GCUGUGACAGAAGCUUUCGTT against Vars2,-0.201
5,GCAGGUCUAAUAAUGGUCATT against Syt12,-0.536
6,GAACUGAAGAAGCAGAUUGTT against Isg15,0.601
7,GGAAAUGGCCUCCAUGAGATT against Krt14,0.734
8,GGGCUUUGUGCCCAACAUGTT against Rtcb,0.278
9,GGAUCAUCUAUACAGCACATT against Tgfb1i1,-1.85
10,GGUCUACUGACUCAAAGUCTT against Mrps33,2.2 (active)
11,GGAGAAGACCAUAAAGAAGTT against Flywch1,-0.554
12,CGAUCGAUAAAUGUAAUGATT against Heatr5a,-0.0662
13,GGUCAUCCUUGCCAAUCUCTT against Olfr686,-2.11 (active)
14,GGUCUUCCUUGAACAUCAGTT against Fev,-2.05 (active)
15,GCACGAUCUUCCAAACCCUTT against Dhh,-1.25
16,GGAGUUUAUGAAAUUCAACTT against Fcgrt,1.34
17,GGUCAUGGCUGGAUUUCUUTT against Olfr1462,-2.42 (active)
18,GGCAAACAACUGAAUAAGGTT against Pbsn,-0.611
19,CCUGCUUAUUUAUGUACGATT against Tob2,1.27
20,GGCACUACUAAGAACCUUATT against Tmem69,0.728
21,CGGGAUCUUAGAAGAGCAATT against Ptpre,2.6 (active)
22,GGCAGCAAAGUCAAGAUGUTT against Msgn1,-1.82

row,Sequence,z-score
1,GGCAACAGCAUCCUACUCUTT against Olfr652,-2.12 (active)
2,GCCCGUCGGAUAUAAGAUUTT against Cd247,-0.351
3,GGUUACUAUGGAGACCUGGTT against Mia,0.429
4,GCCGACUCAUGGUUUAGAATT against Tmem18,-0.0972
5,CCUUGUAGCUCUGAGGAUATT against Teddm3,-0.529
6,GGAACUCACCCUCAGCUUGTT against Tmem260,0.313
7,GGAAAGACCUAAGCAAUUATT against Klhl28,-0.287
8,GGAUGUCUCGGCAUAGUUCTT against Lpar1,-0.64
9,GGAACAAGGAAGUUACAGGTT against Olfr30,-1.06
10,GGCUCCAUAUGGAAUGCAGTT against Ets2,0.571
11,GGAGAAAUCAAGCAAAGAUTT against Soat1,-0.0846
12,CGAAAUCCUAGUUUCGUCCTT against Spns1,3.29 (active)
13,CGAGCAAAUCUCAUUCAAGTT against Oxgr1,3.07 (active)
14,GCACUUGCUUCAAGUAAUATT against Ankrd52,-0.0516
15,GCUUCAAUGAGGAGUAUCUTT against Smpdl3b,-0.617
16,GCGACAAUAUGAGUCACCUTT against Fsd1,-2.07 (active)
17,CGAUCACCUUAGUAAAUACTT against Ykt6,0.233
18,GGACUUGAACUGAAAAGUUTT against D830013H23Rik,1.01
19,GGCUUGCUGAUUAAAGAUGTT against Strbp,-0.544
20,CGUAAAUUCACCAAGGAGCTT against Slc19a1,-0.805
